PLAP act: human PLAP activation | purified PLAP enzyme, luminescent substrate read-out; active compounds read high | P05187 | 96,000 tested, 1.2% active | activation fold at 20 µM; in the data active means activation fold above about 2
CYP2C19 act: increases human CYP2C19 enzyme activity; P33261; recombinant CYP2C19, luciferin-H EGE luminescence; active compounds read high; 0 = fully inhibited enzyme, 1 = untreated enzyme; activation factor at 5 µM; 96,000 tested, under 10 active;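 active means activation factor of at least 2 at 5 µM in the primary screen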
Target sequence (P33261 whole entry, looked up): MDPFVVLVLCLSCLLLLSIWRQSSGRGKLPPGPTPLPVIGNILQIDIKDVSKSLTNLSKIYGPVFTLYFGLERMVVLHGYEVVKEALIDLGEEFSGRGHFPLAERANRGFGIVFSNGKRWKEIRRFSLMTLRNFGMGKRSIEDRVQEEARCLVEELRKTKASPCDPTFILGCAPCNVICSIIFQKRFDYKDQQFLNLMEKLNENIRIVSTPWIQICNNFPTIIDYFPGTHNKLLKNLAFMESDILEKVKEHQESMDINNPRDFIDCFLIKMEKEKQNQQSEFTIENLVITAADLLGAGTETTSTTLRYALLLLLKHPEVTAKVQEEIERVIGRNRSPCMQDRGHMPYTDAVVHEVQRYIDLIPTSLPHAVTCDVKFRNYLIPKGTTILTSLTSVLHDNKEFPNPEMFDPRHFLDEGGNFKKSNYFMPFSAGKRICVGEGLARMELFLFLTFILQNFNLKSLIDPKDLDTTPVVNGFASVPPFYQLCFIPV
CYP2C9 act: increases human cytochrome P450 2C9 activity | P11712 | recombinant CYP2C9, luciferin-H conversion, luminescence; active compounds read high; factor 1 = untreated enzyme, 0 = blocked | activation factor at 5 µM | 96,000 tested, 1.4% active | AID 1024;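 active means activation factor of 2 or more for CYP2C9 at a 5 µM dose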
CYP2C9 inhib: blocks human cytochrome P450 2C9; CYP2C9 Supersomes, luciferin-H conversion, luminescence; inhibition, % at 5 µM; 96,000 tested, 20% active;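 active means blocking of liver enzyme CYP2C9 beyond about 50% at 5 µM, limit read from the data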
CYP2C19 inh: blocks human cytochrome P450 2C19 | P33261 | 96,000 tested, 21% active | inhibition, % at 5 µM | CYP2C19 Supersomes, luciferin-H EGE luminescence, 30 min;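 active means CYP2C19 inhibition above a set limit at 5 µM in the primary screen, cut at about 50% in these data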
Numbers stand for hits; . = inactive. Sampled rows, rich in hits. Any-hit rate of the full collection: about 31%.

SMILES | PLAP act | CYP2C19 act | CYP2C9 act | CYP2C9 inhib | CYP2C19 inh
COc1ccc(CCNc2ccncn2)cc1OC | . | . | . | 66.7 | 94.2
CCOc1ccc(NC(=O)C2CCCN(S(=O)(=O)c3cccc4nsnc34)C2)cc1 (stereo not drawn) | . | . | . | . | .
CCOC(=O)c1ccc(N/C(=N\S(=O)(=O)c2ccccc2C)c2ccccc2)cc1 | . | . | . | . | .
CCOC(=O)CSc1nc(C)c(C(=O)OCC)s1 | . | . | . | 65 | .
Cc1ccc(C2CC(=O)Nc3cc4c(cc32)OCCO4)s1 (stereo not drawn) | . | . | . | . | .
Cc1ccc(C)c(C(=O)N(Cc2nc(-c3ccc(Cl)cc3)no2)C(C)C)c1 | . | . | . | 88 | 83
COc1ccccc1C(=O)N1CCCC1(C#N)c1ccccc1 (stereo not drawn) | . | . | . | 89.5 | .
O=C(CC(NS(=O)(=O)c1ccc(Cl)cc1)c1ccco1)NCc1ccco1 (stereo not drawn) | . | . | . | . | 61
c1csc(-c2nn[nH]n2)c1 | . | . | . | . | 94.8
CCCCOc1ccc(C(CC(=O)NC)C(=O)O)cc1 (stereo not drawn) | . | . | . | . | .
N#C/C(C(N)=O)=c1/ccc2c(c1)N1C3=C(CCCC3)CC3CCCCC31N=2 (stereo not drawn) | . | . | . | 89 | 54
CCCOc1cccc(CN2CCCCC2c2cccnc2)c1 (stereo not drawn) | . | . | . | 83.2 | 91.6
Cc1ccc(N2CC(C(=O)Nc3cc(C)on3)CC2=O)cc1 (stereo not drawn) | . | . | . | . | .
Cc1cccc(OC2(c3ccccc3)OC(=O)c3ccccc32)c1C (stereo not drawn) | . | . | . | 83 | .
COC(=O)c1[nH]c2c(c1C)C(=O)CC(c1cc(OC)ccc1OC)C2 (stereo not drawn) | . | . | . | . | .
COc1cc(/C=C/C(=O)Nc2ccccc2C(F)(F)F)cc(OC)c1OC | . | . | . | . | .
COc1cc(C)c(S(=O)(=O)n2ccc(C)n2)cc1C | . | . | . | . | 82.9
CC(Sc1nc2ccc(Br)cc2[nH]1)C(=O)O (stereo not drawn) | . | . | . | . | .
Cc1nc2c(c(N3CCOCC3)n1)OCC(=O)N2 | . | . | . | . | .
Cc1noc(C)c1COC(=O)CCCc1nc2ccccc2s1 | . | . | . | 51.2 | .
CCC(CC)C(=O)N1CCN(Cc2ccc3c(c2)OCO3)CC1 | . | . | . | . | .
O=C(CN(CCN1CCOCC1)C(=O)Cn1nnc(-c2ccc(F)cc2)n1)NC1CCCCC1 | . | . | . | . | .
CCOC(=O)c1ccc(N2C(=O)CC(Nc3ccc(CCO)cc3)C2=O)cc1 (stereo not drawn) | . | . | . | . | .
Cc1ccccc1N(CC(=O)NC1CCCC1)C(=O)c1oc(C(C)(C)C)cc1C | . | . | . | . | .
COc1ccccc1CNC(=O)C(CCSC)NC(=O)C1CCC(C)CC1 (stereo not drawn) | . | . | . | . | .
SMILES | PLAP act | CYP2C19 act | CYP2C9 act | CYP2C9 inhib | CYP2C19 inh
COc1ccc(-c2noc(CN(C(=O)C(C)(C)C)C(C)C)n2)cc1 | . | . | . | 57.4 | 80.9
Cc1cccc(CS(=O)(=O)Cc2ccc(C(=O)NCCN3CCCCC3C)o2)c1 (stereo not drawn) | . | . | . | . | .
COCCNC(=O)CSc1nc2ccccc2c2nc(C)nn12 | . | . | . | . | .
COc1ccccc1NC(=O)C1CCCCN1S(=O)(=O)c1ccc(F)cc1 (stereo not drawn) | . | . | 2.7 | . | .
COc1ccc(C(F)(F)F)cc1N/C=C\c1nnnn1-c1ccccc1 | . | . | . | 71 | 65
CCCCCCn1c(CN2CCCCC2CC)nc2c1c(=O)n(C)c(=O)n2C (stereo not drawn) | . | . | . | . | .
CCOC(=O)N1CCN(C(=O)CCN2C(=O)COc3ccc(C)cc32)CC1 | . | . | . | . | .
CCOc1ccccc1NC(=O)C1CCCN(S(=O)(=O)c2ccc(OC)c(C)c2)C1 (stereo not drawn) | . | . | . | . | 92.8
CCN(C(=O)c1cccs1)c1nnc(-c2ccncc2)s1 | . | . | . | 71 | 100
CSc1nc(SCC(=O)NC(c2ccccc2)c2ccccc2)c2c3c(sc2n1)CN(C)CC3 | . | . | . | 57.4 | .
